# Screens from PubChem BioAssay.
# KB-V1 cytotox – KB-V1 MDR subline cytotoxicity | Potency, µM (series often up to 46.1 µM), actives largely listed as cytotoxic | KB-V1 MDR cells viability, CellTiter-Glo, 72 h | AID 1347076 | actives 3.4% (n = 400,000); further: potency means the concentration at half of the fitted maximal effect; on the % scale 0 is the no-effect control and ±100 the full control effect; nearly all actives have a fitted effect of over 60% in size
#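 Cytotoxicity via CellTiter-Glo luminescence after 72 h compound exposure at 37 degrees C. Cells: drug-selected KB-V1 line, DMEM phenol-red free plus 10% FBS. Compounds tested at multiple concentrations; normalized data fitted to concentration-effect curves.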
# KB-3-1 cytotox – KB-3-1 parental cell cytotoxicity. KB-3-1 viability, CellTiter-Glo ATP luminescence, 72 h. Potency, µM (top dose mostly 46.1 µM), usual class: cytotoxic. actives 1.4% (n = 400,000). AID 1347075; further: potency means the concentration at half of the fitted maximal effect; on the % scale 0 is the no-effect control and ±100 the full control effect; nearly all actives have a fitted effect of over 60% in size
#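 Multi-concentration cytotoxicity screen in KB-3-1 cells grown in DMEM lacking phenol red with 10% FBS. After 72 h at 37 °C with compound, ATP-dependent luminescence was recorded.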
# Giardia killer – Giardia lamblia killing; Giardia lamblia trophozoite viability; activity change, % at 7.66 µM, hits read low; actives 0.15% (n = 340,000); AID 540267; in the data active means activity change below about -80%; inconclusive means between about -30% and that limit;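 further: parasites exposed to compound for two days anaerobically before the ATP read; on the % scale 0 is the no-effect control and ±100 the full control effect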
#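 Giardia trophozoites, 100 cells per well, were exposed to compounds for 48 hrs at 37 deg C under anaerobic conditions; viability was then read as ATP content by bioluminescence after 15-30 min at room temperature.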
# MCF10A rereplic – inducers of DNA re-replication in MCF 10A breast cells. AID 624296. MCF 10A DNA re-replication, Hoechst nuclear intensity, 48 h. Potency, µM (titrated, usually from 46.1 µM), without a hit: at the highest dose activity, positive = re-replication, actives largely listed as activators. actives 2.9% (n = 350,000); further: potency means the concentration at half of the fitted maximal effect; % of control where 0% means no effect; nearly all actives have a fitted effect of over 50% in size
# ASM inhibitor – blocks human secretory acid sphingomyelinase; P17405; placental ASM, HMU-PC fluorogenic substrate, 60 min; Potency, µM (top dose mostly 57.5 µM), inactives show at the highest dose activity change, negative = inhibition, usual class: inhibitors; actives 0.006% (n = 340,000); AID 504937; further: potency means the concentration at half of the fitted maximal effect
# Target sequence (P17405 47-631 limits assumed): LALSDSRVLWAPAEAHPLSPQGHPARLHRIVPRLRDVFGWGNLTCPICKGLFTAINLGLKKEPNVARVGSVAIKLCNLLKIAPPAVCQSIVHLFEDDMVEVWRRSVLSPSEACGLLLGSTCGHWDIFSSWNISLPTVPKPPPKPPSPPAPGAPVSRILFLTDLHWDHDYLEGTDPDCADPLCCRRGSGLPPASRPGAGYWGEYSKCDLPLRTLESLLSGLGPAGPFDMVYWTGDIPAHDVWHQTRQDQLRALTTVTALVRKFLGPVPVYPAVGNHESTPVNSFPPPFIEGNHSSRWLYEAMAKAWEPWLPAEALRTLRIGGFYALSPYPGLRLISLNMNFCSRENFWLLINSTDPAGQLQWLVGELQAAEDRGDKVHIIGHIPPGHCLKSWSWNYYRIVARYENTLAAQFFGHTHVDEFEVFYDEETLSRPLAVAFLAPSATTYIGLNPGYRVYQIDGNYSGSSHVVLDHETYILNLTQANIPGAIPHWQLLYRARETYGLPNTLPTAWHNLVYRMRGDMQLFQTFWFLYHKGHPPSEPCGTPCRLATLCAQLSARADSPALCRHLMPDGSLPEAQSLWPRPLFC
#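 qHTS format. ASM enzyme prepared from human placenta hydrolyses the fluorogenic substrate HMU-PC0 (9 uM final) over 60 min at 37 °C after a 10 min compound preincubation.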
# SW480 rereplic – DNA re-replication induction in SW480 cells; AID 624297; actives 1.8% (n = 340,000); Potency, µM (series often up to 46.1 µM), for the others: at the top dose re-replication activation, usual class: activators; SW480 DNA re-replication, Hoechst DNA content imaging, 48 h; further: potency means the concentration at half of the fitted maximal effect; % of control where 0% means no effect; nearly all actives have a fitted effect of over 55% in size
#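 Image-based DNA-content assay: after two days of treatment, nuclei were labelled with the DNA dye Hoechst and imaged, and hits were compounds raising the count of nuclei showing high fluorescence intensity.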
# Starred values were filed as active, the others as inactive; i = inactive; ? = inconclusive; . = not tested or not shown; [ ] = remark or other dose. This is a sample that favours compounds with a hit; in the whole collection about 6.9% have one here. Unless noted, the call rests on the fitted dose curve; in most records, active means well fitted curve in the direction sought with a large enough effect; inconclusive means small, poorly fitted or top-dose-only effect, or another doubt; inactive means no such curve, though single readings can be large; an effect the other way counts as inactive or inconclusive.
SMILES,KB-V1 cytotox,KB-3-1 cytotox,Giardia killer,MCF10A rereplic,ASM inhibitor,SW480 rereplic
CCOC(=O)/C(C#N)=C/Nc1ccsc1C(=O)OC,i,i,11.9,4.6%,2.6%,11.5%
COc1ccccc1N1CCN(Cc2ccc(O)c3ncccc23)CC1,?,5.17µM*,41.1,?,2.1%,?
CCc1nnc(NC(=O)CCN(c2cc(C)cc(C)c2)S(=O)(=O)c2ccc(Cl)cc2)s1,2.59µM*,?,16.0,?,-2.0%,26.3%
CC1CCc2c(sc(NC(=O)c3ccc(Cl)cc3Cl)c2C#N)C1 (configuration not stated),i,i,.,.,.,.
Cc1cc(Cl)ccc1-n1c(CCC(=O)O)ccc1-c1cccs1,?,i,.,.,.,.
CSc1nc2ccc(S(=O)(=O)NC3CCCCC3)cc2s1,16.4µM*,?,-3.8,2.2%,-12.2%,-9.3%
CCOC(=O)c1oc2ccc(S(=O)(=O)N3CCC(C)CC3)cc2c1C,16.4µM*,i,6.0,16.3%,-0.6%,1.2%
COc1ccc(C2(NC(C)=O)CCN(Cc3cccnc3)CC2)cc1,i,i,-3.7,?,1.4%,-1.2%
Nc1nc(CN2CCN(Cc3ccccc3)CC2)nc(Nc2ccccc2)n1,20.6µM*,?,-3.4,1.8%,1.0%,4.4%
CC(C)(C)n1ncc2c(=O)n(Cc3ccc(Cl)cc3Cl)cnc21,?,?,-2.9,45.0%,-3.8%,-0.9%
O=C1NC[C@@H](Cc2ccc(O)cc2)N(CCc2cc(C(F)(F)F)cc(C(F)(F)F)c2)C1=O,i,i,.,.,.,.
CCCCN(C)CCNC(=O)Cn1ncc2c3ccccc3n(CCC)c2c1=O,i,i,.,.,.,.
Cc1ccc(C)c(S(=O)(=O)N2CCCC2CNC(=O)C(=O)NCC2CCCO2)c1 (configuration not stated),i,i,18.8,27.2%,2.9%,5.8µM*
CCN(CC)c1ccc(/C=N/NC(=O)c2nnn(-c3nonc3N)c2C(C)C)c(O)c1,i,1.3µM*,10.9,18.4µM*,177.9%,23.1µM*
Cc1cc(=O)[nH]c(SCC(=O)c2ccc(C(C)C)cc2)n1,i,i,-14.0,1.2%,-0.5%,-0.7%
COc1ccc(/C(O)=C(\C#N)c2nc3ccccc3n2C)cc1OC,5.8µM*,i,24.4,18.8%,6.9%,-12.2%
CCOC(=O)c1c(-c2ccccc2)csc1NC(=O)C1CCCO1 (configuration not stated),i,i,0.9,-3.1%,-8.8%,2.0%
CCOC(=O)C(=Cc1cc(=O)c(OC)co1)C(=O)OCC,?,4.61µM*,-24.7,1.64µM*,2.8%,?
CC1CCC(C(C)C)C(OC(=O)COC(=O)c2ccc(N)cc2)C1 (configuration not stated),i,i,-0.3,23.1µM*,-6.0%,-9.3%
COc1ccc(-c2noc(C3CCCN(C(=O)c4ccccc4)C3)n2)cc1 (configuration not stated),i,i,13.7,-1.4%,-3.4%,5.1%
CCOC(=O)c1ccc(NC(=O)C(C)Sc2nc(O)c(-c3ccccc3)c(=O)[nH]2)cc1 (configuration not stated),i,i,-8.8,-18.2%,-1.7%,4.6%
Cc1nn(C)c(C)c1NS(=O)(=O)c1ccc(N2CCCC2=O)cc1,?,?,0.5,?,8.5%,63.1%
CCOC(=O)c1c(NC(=O)c2cc3n(n2)C(C(F)(F)F)CC(c2ccccc2)N3)sc(C)c1C (configuration not stated),i,i,-1.4,22.3%,188.6%,16.4µM*
CC1=C(C(=O)OCc2ccccc2)C(c2cccc([N+](=O)[O-])c2)NC(=O)N1 (configuration not stated),i,i,3.1,2.4%,-2.1%,-10.2%
CCCc1nc(-c2cc3ccc(C)cc3[nH]c2=O)no1,11.6µM*,i,-3.3,-0.9%,62.8%,2.6%
SMILES,KB-V1 cytotox,KB-3-1 cytotox,Giardia killer,MCF10A rereplic,ASM inhibitor,SW480 rereplic
COCCNc1cnn(-c2ccccc2)c(=O)c1Cl,?,i,4.2,-3.9%,5.7%,-4.5%
CCNC(=O)C1CCCN(Cc2ccc(C)c3ccccc23)CC1 (configuration not stated),i,i,.,.,.,.
O=C(CSc1ccc(Cl)cc1)N1CCN(c2ccc(Cl)cc2[N+](=O)[O-])CC1,?,i,10.9,18.4µM*,-15.0%,2.2%
CCCCNC(=O)COC(=O)c1c2c(nc3ccccc13)CCC2,i,i,-6.0,-1.9%,-0.2%,-5.2%
COc1ccc(-c2cc(C(F)(F)F)nc(N3CCN(C)CC3)n2)cc1,11.6µM*,?,8.0,?,-0.7%,-2.7%
CCOc1ccccc1-c1nc(-c2cc3ccc(C)cc3[nH]c2=O)no1,?,i,12.4,?,82.1%,0.9%
CC(=O)Nc1ccc(S(=O)(=O)NCCNS(=O)(=O)c2ccc(NC(C)=O)cc2)cc1,i,i,17.0,-0.8%,1.6%,-13.4%
COc1ccc(-c2oc3ncnc(NCCN4CCOCC4)c3c2-c2ccc(OC)cc2)cc1,?,?,6.4,?,-3.4%,7.8%
CC(=O)N1CCc2c(sc(NC(=O)CSc3ccccc3)c2-c2nc3ccccc3s2)C1,.,.,5.3,.,.,.
COc1cccc(CNC(=O)c2cccc(-n3c(C)nc4cccnc43)c2)c1OC,i,i,.,.,.,.
CC(C)(C)n1ncc2c(=O)n(CC(=O)NCc3ccccc3)cnc21,?,7.31µM*,-8.3,14.6µM*,-1.0%,20.6µM*
CSc1ccccc1NC(=O)CN(C)CC(=O)NCC(=O)Nc1ccc(F)cc1,i,i,-5.1,8.8%,-1.4%,0.5%
COc1cccc(NC(=O)CSc2nc3ccccc3cc2Cc2ccccc2)c1,i,i,8.5,0.1%,-10.7%,-0.3%
CC1CCc2c(C(=O)NCCN3CCOCC3)csc2C1 (configuration not stated),i,i,1.9,1.4%,5.0%,7.3%
CC1=CC(C)(C)N(S(=O)(=O)c2ccc(C)cc2)c2ccc(C)cc21,?,6.51µM*,-0.9,-1.5%,-3.5%,7.1%
COc1cc(C(=O)Nc2nc(-c3cccs3)cs2)cc(OC)c1OC,i,i,5.4,?,?,-7.9%
CC(=O)N1CC(=O)N=C1SCC(=O)Nc1nc(C)c(-c2ccccc2)s1,13µM*,?,-15.7,?,-1.7%,2.3%
Cc1sc2ncnc(N3CCC(C(=O)Nc4nc(-c5cccs5)cs4)CC3)c2c1C,5.17µM*,?,10.7,?,?,12.2%
Cc1cccc(C(=O)N2CCC(=O)N([C@H](COCc3cccc(C(F)(F)F)c3)Cc3ccccc3)CC2)c1,23.1µM*,i,.,.,.,.
O=C(NCc1ccccc1)c1cccc(COc2ccc(Cl)cc2)c1,18.4µM*,i,10.2,8.5%,-10.6%,8.8%
CCCCCN=Cc1c(C)[nH]n(-c2nc3ccccc3s2)c1=O,2.31µM*,2.59µM*,?,17.8%,-3.2%,11.6%
CCOC(=O)N1CCC(n2c(SCC(=O)NCCC3=CCCCC3)nc3ccccc3c2=O)CC1,8.2µM*,?,-6.1,25.9µM*,-6.9%,?
